Here are results for 38 targets from the supplement of paper PMC10849652.

About 7,900 targets were measured; listed, in parts, are those with a hit and a random draw of the rest. About 0.6% of all pairs of compound and target were hits. A number with no mark means an inactive call.

UniProt Q96KP1, sequence (Q96KP1 whole entry, looked up): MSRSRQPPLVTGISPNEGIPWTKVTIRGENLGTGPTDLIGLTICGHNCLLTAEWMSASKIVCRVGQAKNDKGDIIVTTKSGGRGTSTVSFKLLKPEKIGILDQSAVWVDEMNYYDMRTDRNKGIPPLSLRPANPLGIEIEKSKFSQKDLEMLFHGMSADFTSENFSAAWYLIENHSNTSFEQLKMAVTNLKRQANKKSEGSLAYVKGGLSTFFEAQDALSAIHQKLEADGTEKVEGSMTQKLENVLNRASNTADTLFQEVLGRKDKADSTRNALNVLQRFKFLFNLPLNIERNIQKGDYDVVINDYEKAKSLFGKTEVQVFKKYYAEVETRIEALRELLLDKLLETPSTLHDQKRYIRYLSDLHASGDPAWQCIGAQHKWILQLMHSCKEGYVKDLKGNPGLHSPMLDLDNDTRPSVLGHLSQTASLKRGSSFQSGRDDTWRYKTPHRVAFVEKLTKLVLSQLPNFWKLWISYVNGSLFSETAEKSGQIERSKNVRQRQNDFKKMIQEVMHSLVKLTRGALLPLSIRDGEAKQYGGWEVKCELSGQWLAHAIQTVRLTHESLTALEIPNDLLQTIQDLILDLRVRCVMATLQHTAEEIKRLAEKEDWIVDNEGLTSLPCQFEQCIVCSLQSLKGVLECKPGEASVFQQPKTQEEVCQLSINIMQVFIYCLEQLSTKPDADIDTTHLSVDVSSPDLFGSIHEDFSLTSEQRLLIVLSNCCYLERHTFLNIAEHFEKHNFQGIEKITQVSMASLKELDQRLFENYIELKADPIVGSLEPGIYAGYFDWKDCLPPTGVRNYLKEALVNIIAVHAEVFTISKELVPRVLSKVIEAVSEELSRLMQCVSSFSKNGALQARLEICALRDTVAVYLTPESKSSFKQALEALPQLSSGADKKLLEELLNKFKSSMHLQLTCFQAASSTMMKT
UniProt Q15392, sequence (Q15392 whole entry, looked up): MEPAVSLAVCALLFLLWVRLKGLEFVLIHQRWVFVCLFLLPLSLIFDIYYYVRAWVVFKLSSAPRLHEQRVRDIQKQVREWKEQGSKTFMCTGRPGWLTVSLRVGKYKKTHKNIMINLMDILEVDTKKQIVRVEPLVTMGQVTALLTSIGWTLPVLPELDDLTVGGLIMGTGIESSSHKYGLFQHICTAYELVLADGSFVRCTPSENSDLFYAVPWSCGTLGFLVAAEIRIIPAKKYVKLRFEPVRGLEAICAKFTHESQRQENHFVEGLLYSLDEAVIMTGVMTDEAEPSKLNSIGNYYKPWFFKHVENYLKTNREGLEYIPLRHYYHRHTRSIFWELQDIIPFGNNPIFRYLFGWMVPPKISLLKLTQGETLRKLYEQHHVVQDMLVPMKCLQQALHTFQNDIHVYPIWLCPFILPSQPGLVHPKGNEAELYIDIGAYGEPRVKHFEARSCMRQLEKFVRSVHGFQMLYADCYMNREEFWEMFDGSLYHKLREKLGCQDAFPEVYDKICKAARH
UniProt P24534, sequence (P24534 whole entry, looked up): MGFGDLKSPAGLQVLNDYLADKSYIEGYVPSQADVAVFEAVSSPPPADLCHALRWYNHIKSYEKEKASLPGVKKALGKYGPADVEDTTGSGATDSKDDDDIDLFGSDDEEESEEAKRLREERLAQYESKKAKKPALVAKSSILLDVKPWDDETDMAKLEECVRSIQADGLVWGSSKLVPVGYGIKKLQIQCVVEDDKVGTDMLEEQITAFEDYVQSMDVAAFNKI
UniProt Q6UX04, sequence (Q6UX04 whole entry, looked up): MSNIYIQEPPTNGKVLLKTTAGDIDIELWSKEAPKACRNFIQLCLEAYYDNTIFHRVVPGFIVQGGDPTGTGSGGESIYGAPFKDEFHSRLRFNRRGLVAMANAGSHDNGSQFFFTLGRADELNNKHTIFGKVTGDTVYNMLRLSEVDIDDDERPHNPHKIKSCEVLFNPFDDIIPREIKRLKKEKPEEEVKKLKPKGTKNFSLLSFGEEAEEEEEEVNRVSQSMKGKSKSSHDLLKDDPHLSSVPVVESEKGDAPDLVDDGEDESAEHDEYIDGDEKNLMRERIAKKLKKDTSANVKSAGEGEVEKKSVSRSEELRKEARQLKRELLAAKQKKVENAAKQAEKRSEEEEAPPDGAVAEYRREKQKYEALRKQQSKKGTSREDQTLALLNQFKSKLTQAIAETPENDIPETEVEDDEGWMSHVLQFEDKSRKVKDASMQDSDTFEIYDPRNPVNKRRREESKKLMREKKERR
UniProt Q14689, sequence (Q14689 whole entry, looked up): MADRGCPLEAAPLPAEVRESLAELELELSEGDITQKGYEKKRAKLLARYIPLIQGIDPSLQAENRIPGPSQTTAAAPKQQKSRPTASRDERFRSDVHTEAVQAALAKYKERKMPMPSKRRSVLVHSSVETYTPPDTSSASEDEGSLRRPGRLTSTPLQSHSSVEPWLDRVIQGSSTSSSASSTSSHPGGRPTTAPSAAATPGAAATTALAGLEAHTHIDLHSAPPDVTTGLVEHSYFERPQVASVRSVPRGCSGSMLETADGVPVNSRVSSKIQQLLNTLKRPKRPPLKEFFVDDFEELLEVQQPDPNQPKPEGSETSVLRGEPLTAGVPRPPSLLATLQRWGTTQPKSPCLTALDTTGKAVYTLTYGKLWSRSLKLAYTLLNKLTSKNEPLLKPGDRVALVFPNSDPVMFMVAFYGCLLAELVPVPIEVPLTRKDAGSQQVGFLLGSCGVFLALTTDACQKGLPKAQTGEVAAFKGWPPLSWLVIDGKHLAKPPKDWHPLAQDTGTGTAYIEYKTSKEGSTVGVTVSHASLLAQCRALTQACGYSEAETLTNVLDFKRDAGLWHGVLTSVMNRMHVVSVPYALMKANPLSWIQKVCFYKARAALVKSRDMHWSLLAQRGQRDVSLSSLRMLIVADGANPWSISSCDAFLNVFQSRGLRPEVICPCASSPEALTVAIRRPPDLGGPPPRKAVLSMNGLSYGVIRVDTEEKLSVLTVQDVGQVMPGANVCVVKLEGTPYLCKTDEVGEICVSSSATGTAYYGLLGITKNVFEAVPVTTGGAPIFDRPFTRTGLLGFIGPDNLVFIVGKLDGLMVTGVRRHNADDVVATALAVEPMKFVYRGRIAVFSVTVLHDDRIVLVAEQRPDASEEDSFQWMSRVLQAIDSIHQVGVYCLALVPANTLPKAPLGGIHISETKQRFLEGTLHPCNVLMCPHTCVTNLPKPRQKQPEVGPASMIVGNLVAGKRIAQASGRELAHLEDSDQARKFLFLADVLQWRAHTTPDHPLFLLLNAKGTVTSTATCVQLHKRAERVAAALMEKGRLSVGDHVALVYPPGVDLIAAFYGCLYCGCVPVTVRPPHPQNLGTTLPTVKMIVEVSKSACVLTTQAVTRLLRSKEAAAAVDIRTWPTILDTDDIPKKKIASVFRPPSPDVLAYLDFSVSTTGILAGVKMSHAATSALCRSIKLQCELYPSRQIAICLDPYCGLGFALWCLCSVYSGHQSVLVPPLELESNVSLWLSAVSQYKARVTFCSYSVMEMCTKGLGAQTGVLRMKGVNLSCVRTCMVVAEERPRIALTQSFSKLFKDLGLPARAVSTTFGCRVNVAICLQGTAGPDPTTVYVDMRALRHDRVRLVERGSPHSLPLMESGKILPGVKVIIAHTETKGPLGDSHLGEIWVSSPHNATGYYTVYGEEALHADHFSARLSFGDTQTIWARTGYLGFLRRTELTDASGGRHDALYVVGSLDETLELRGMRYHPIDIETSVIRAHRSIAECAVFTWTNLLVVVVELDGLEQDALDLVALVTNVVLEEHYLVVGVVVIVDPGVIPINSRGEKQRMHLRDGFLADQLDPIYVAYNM
UniProt Q9H467, sequence (Q9H467 whole entry, looked up): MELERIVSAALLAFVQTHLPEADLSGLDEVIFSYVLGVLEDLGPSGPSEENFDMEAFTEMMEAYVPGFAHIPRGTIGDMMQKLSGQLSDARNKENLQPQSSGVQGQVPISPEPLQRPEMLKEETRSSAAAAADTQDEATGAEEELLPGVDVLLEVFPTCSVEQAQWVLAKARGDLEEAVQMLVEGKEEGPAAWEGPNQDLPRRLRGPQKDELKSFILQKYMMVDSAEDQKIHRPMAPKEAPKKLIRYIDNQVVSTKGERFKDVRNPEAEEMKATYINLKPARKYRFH
UniProt Q6V1X1, sequence (Q6V1X1 whole entry, looked up): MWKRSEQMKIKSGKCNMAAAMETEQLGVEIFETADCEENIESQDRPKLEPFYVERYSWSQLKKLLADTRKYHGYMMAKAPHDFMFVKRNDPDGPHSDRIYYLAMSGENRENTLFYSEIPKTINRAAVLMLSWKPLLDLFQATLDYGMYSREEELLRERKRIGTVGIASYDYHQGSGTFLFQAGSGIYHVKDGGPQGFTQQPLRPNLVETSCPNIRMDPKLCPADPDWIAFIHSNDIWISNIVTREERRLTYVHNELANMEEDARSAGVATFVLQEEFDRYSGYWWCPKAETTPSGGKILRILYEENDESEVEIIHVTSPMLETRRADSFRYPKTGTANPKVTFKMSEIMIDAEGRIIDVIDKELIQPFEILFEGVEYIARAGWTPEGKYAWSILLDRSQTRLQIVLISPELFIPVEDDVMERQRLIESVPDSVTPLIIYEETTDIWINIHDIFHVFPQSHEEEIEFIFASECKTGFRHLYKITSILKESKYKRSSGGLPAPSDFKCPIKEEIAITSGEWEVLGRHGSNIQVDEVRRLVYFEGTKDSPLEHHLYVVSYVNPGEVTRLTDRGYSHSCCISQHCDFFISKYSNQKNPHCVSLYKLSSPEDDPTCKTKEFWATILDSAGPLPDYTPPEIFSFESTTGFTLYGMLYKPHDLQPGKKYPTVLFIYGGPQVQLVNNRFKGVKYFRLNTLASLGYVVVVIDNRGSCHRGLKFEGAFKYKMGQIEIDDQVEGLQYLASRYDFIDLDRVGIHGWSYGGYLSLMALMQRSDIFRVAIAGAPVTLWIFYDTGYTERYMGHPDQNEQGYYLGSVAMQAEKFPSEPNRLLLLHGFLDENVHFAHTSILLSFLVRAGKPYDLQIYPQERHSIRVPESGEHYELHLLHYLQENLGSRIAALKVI

Compound in the first assay: Cc1cc(Nc2cc(CN3CCOCC3)c3nc(C)c(Cc4ccc(Cl)cc4F)n3n2)n[nH]1 [gandotinib]
As to the kind of experiment: log2 fold change, soluble protein after heating vs DMSO (PISA); higher = thermal stabilisation; K562 cells, 10 uM, 30 min; active = over 0.2 and 3.5 SD of the protein, either way, in both replicates (recomputed). The method, boiled down: (§1)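 Thermal stability values are relative to control samples and come from duplicates. They are expressed as log2 fold changes. For measurement, K562 cells (2×10^6 cells/mL) received 10 μM compound for 30 min, and aliquots were heated for 3 min over 48°C-58°C, pooled, and extracted at 4°C in PBS with 0.5% NP-40. Soluble protein, the supernatant after 21,000xg for 90 min, was quantified by TMTpro 16plex LC-MS/MS with equalised channel sums.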
For the target CTSL (UniProt P07711), the log2 fold change is 0.006.

Consider CWC27 (UniProt Q6UX04), for which the log2 fold change is 0.033.

As to EEF1B2 (UniProt P24534), the log2 fold change was -0.043.

For the target DCUN1D1 (UniProt Q96GG9), the log2 fold change is -0.059.

Consider CUEDC2 (UniProt Q9H467), for which the log2 fold change was -0.017.

For CUX1 isoform 3 (UniProt P39880), the log2 fold change is -0.048.

For DPYSL2 (UniProt Q16555), the log2 fold change was -0.015.

Turning to EXOC2 (UniProt Q96KP1), the log2 fold change is 0.009.

For DIP2A (UniProt Q14689), the log2 fold change was 0.023.

On to DHCR24 (UniProt Q15392), for which the log2 fold change was -0.025.

As for DBN1 isoform 3 (UniProt Q16643), the log2 fold change was -0.009.

As for DPP8 (UniProt Q6V1X1), the log2 fold change was -0.038.

Turning to DDB1 (UniProt Q16531), the log2 fold change is -0.028.

Take FAM50A (UniProt Q14320): the log2 fold change was 0.147.

Compound in a further assay: Cc1cc(Nc2cc(N3CCN(C)CC3)nc(Sc3ccc(NC(=O)C4CC4)cc3)n2)n[nH]1 [tozasertib]
Described as above. The method, boiled down:
as §1
Consider DDX39A (UniProt O00148), for which the log2 fold change was 0.043.

Take DCAF10 (UniProt Q5QP82): the log2 fold change was 0.007.

Turning to EDC4 (UniProt Q6P2E9), the log2 fold change was 0.061.

In the case of EHD2 (UniProt Q9NZN4), the log2 fold change was -0.003.

For the target DNAH10 (UniProt Q8IVF4), the log2 fold change is -0.146.

Regarding ETNK1 (UniProt Q9HBU6), the log2 fold change is 0.021.

Consider DDX4 (UniProt Q9NQI0), for which the log2 fold change is -0.042.

With E2F4 (UniProt Q16254), the log2 fold change was 0.086.

For the target EFL1 (UniProt Q7Z2Z2), the log2 fold change is -0.009.

For the target EXTL2 (UniProt Q9UBQ6), the log2 fold change is 0.141.

For the target ECPAS (UniProt Q5VYK3), the log2 fold change was 0.048.

Take EEF1AKNMT (UniProt Q8N6R0): the log2 fold change is 0.071.

Turning to DNAJC1 (UniProt Q96KC8), the log2 fold change is -0.035.

For DHX40 (UniProt Q8IX18), the log2 fold change was -0.089.

In the case of ERLIN2 (UniProt O94905), the log2 fold change was 0.009.

Consider EED, A0A5F9ZI63, for which the log2 fold change was -0.016.

Consider FAM118A (UniProt Q9NWS6), for which the log2 fold change is -0.088.

As for CTNNB1 (UniProt P35222), the log2 fold change was 0.03.

As for EXOC8 (UniProt Q8IYI6), the log2 fold change is 0.048.

On to DDX5 (UniProt P17844), for which the log2 fold change was 0.012.

As to CTSB (UniProt P07858), the log2 fold change is -0.006.

Turning to FAM160B1 (UniProt Q5W0V3), the log2 fold change is 0.003.

Take DNAAF2 (UniProt Q9NVR5): the log2 fold change is 0.02.

Regarding DYNC1I2 isoform 5 (UniProt Q13409), the log2 fold change is -0.022.

On to CTSL (UniProt P07711), for which the log2 fold change was -0.081.

In the case of CWC27 (UniProt Q6UX04), the log2 fold change was 0.077.

Consider EEF1B2 (UniProt P24534), for which the log2 fold change is 0.052.

Regarding DCUN1D1 (UniProt Q96GG9), the log2 fold change is -0.004.

With CUEDC2 (UniProt Q9H467), the log2 fold change is 0.109.

For CUX1 isoform 3 (UniProt P39880), the log2 fold change was 0.029.

Regarding DPYSL2 (UniProt Q16555), the log2 fold change is -0.012.

For EXOC2 (UniProt Q96KP1), the log2 fold change is 0.017.

For DIP2A (UniProt Q14689), the log2 fold change is -0.077.

On to DHCR24 (UniProt Q15392), for which the log2 fold change is 0.276.

Consider DBN1 isoform 3 (UniProt Q16643), for which the log2 fold change was 0.158.

Regarding DPP8 (UniProt Q6V1X1), the log2 fold change is -0.027.

With DDB1 (UniProt Q16531), the log2 fold change was -0.013.

Regarding FAM50A (UniProt Q14320), the log2 fold change is 0.089.
